# According to ChEMBL document CHEMBL3988442, “University of Dundee, Small-Polar-MMV Screening Library” (2021):
# For some of these results: Potency and affinity values are given separately.
# Assays:
# Design in all cases: scale not given: direction of the effect not stated beside the values
# [1] = target: Protein translocase subunit SecA (Escherichia coli (strain K12)) (UniProt P10408); experiment: Assay to Identify E. coli SecA ATPase Inhibitors; assay type: functional; details: 30 µM
# [2] = target: T1, Ubiquitin-activating enzyme e1, putative (Leishmania donovani (strain BPK282A1)) (UniProt E9BSI1); experiment: Leishmania donovani Ubiquitin Activating Enzyme (LdE1); assay type: functional; details: 30 µM
# T1 sequence (whole entry): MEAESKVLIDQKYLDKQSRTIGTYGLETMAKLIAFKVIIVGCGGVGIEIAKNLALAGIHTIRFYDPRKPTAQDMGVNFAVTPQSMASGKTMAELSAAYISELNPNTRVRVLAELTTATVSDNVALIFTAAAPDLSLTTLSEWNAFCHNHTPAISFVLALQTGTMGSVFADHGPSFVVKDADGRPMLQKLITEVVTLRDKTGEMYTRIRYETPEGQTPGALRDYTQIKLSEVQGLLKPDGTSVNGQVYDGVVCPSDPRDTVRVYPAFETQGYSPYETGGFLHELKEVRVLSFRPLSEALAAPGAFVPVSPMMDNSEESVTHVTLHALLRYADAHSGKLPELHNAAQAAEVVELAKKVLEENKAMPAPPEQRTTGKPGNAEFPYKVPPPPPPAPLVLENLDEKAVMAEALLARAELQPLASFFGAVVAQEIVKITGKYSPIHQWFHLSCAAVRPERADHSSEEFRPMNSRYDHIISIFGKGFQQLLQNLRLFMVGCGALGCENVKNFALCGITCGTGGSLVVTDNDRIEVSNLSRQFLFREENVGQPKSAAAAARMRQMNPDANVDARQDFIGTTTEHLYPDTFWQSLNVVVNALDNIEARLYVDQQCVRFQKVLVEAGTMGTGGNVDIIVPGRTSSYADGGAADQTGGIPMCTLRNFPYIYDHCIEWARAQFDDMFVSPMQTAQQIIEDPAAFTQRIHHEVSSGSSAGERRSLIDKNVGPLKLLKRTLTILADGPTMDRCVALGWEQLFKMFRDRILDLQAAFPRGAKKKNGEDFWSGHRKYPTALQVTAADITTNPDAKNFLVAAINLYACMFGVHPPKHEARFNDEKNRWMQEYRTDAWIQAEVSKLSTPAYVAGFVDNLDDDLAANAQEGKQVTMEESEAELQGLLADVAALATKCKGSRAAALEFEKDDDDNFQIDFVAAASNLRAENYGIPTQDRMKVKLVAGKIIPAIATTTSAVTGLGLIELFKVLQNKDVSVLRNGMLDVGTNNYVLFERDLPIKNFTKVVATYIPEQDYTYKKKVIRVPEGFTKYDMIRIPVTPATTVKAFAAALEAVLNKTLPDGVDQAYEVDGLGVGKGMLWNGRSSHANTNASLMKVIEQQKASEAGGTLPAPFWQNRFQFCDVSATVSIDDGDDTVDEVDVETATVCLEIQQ
# [3] = target: AMP-activated protein kinase, AMPK (Homo sapiens) (UniProt P54646+O43741+P54619+Q9UGJ0+Q9Y478+Q13131+Q9UGI9); experiment: AMP-dependent Kinase enzyme assay. An in vitro enzyme assay that detects ADP turnover that is directly proportional to AMPK activity. This uses naive AMPK that is activated during the assay with MK-8722; assay type: functional; details: 30 µM
# [4] = target: Sialic acid-binding Ig-like lectin 9 (Homo sapiens) (UniProt Q9Y336); experiment: Hs-Siglec9 ALPHAscreen SOP 20170721; details: 10 µM
# Sialic acid-binding Ig-like lectin 9 (Homo sapiens), sequence (Q9Y336 whole entry): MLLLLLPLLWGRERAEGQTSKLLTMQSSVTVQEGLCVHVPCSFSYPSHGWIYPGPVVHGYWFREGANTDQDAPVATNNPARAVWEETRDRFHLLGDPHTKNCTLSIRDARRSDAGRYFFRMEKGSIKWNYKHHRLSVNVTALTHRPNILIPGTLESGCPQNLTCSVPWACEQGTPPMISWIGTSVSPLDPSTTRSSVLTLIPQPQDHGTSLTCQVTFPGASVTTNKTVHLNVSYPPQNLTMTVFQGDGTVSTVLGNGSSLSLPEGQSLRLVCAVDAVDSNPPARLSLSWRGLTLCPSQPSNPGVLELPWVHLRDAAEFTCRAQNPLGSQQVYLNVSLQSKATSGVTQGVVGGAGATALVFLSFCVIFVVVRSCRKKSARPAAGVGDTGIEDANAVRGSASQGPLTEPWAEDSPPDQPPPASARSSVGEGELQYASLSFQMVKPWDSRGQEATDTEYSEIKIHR
# Trypanosoma cruzi = experiment: Trypanosoma cruzi phosphomannomutase and mannose-1-phosphate guanylyltransferase assay; assay type: functional; details: 10 µM
# [5] = target: T2, Arginase-2, mitochondrial (Homo sapiens) (UniProt P78540); experiment: in vitro enzyme assay to detect the production of urea directly proportional to the activity of Arginase II; assay type: functional; details: 33.3 µM; note: in the data most compounds retested in dose-response had high values
# T2 sequence (whole entry): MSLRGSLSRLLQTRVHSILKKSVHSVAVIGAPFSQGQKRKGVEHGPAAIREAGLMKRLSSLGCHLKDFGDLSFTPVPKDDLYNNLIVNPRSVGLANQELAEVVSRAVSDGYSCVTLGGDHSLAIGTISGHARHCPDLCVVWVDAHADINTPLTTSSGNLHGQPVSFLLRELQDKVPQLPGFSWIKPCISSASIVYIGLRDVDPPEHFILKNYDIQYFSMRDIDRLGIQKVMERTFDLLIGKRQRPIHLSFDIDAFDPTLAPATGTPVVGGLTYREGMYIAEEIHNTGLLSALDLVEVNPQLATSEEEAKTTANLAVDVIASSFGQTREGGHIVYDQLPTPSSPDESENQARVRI
# [6] = target: T3, Proteasome subunit beta (Trypanosoma cruzi) (UniProt O96673); experiment: Trypanosoma cruzi proteasome chymotrypsin-like activity (TcProtChymo) assay.; note: in the data most compounds retested in dose-response had high values; assay type: functional; details: 9.37 µM
# T3 sequence (whole entry): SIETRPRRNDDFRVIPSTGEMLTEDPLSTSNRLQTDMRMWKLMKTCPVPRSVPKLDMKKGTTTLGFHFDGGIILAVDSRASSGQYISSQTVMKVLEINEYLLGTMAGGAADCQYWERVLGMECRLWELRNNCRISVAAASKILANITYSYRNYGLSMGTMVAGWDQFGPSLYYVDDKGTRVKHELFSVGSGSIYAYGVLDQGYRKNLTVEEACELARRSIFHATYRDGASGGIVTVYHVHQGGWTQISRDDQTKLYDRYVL
# Homo sapiens = species: Homo sapiens; experiment: To identify inhibition of the IFN signalling (Jak-Stat) pathway via expression of an eGFP reporter gene under the control of an IFN-stimulated response element (ISRE) containing MxA promoter.; assay type: functional; details: 30 µM
# [7] = target: T4, Tyrosyl-tRNA synthetase, putative (Trypanosoma cruzi (strain CL Brener)) (UniProt Q4DSP6); experiment: Trypanosoma cruzi tyrosyl tRNA synthetase (TcYRS) _High Tyrosine SOP; assay type: functional; details: 30 µM; note: in the data most compounds retested in dose-response had high values
# T4 sequence (whole entry): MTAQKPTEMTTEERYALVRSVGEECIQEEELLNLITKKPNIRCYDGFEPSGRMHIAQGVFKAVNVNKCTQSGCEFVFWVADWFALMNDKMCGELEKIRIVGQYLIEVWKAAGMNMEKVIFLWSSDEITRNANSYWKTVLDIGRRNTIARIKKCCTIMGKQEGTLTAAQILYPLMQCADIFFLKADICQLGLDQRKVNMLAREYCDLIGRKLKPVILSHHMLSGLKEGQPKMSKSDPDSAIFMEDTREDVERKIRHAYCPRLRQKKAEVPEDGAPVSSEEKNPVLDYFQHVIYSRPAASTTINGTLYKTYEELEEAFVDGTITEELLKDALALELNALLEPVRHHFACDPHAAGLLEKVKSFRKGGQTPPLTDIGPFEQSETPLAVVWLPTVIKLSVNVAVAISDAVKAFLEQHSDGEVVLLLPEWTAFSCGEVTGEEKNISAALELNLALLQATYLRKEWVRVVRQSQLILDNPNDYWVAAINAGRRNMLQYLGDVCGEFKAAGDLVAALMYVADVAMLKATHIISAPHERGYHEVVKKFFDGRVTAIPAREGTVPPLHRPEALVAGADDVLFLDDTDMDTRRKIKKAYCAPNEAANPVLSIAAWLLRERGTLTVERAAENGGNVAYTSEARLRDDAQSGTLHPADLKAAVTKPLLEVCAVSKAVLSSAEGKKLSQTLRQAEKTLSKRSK
# [8] = target: T4, Tyrosyl-tRNA synthetase, putative (Trypanosoma cruzi (strain CL Brener)); experiment: Trypanosoma cruzi tyrosyl tRNA synthetase (TcYRS) SOP; assay type: functional; details: 30 µM
# [9] = target: Chromo domain-containing protein 1 (Saccharomyces cerevisiae (strain ATCC 204508 / S288c) (Baker's yeast)) (UniProt P32657); experiment: ScCHD-1 Enzyme Inhibition Assay; assay type: functional; details: 30 µM; note: in the data most compounds retested in dose-response had high values
# Chromo domain-containing protein 1 (Saccharomyces cerevisiae (strain ATCC 204508 / S288c) (Baker's yeast)), sequence (P32657 whole entry, the tested form may be a part): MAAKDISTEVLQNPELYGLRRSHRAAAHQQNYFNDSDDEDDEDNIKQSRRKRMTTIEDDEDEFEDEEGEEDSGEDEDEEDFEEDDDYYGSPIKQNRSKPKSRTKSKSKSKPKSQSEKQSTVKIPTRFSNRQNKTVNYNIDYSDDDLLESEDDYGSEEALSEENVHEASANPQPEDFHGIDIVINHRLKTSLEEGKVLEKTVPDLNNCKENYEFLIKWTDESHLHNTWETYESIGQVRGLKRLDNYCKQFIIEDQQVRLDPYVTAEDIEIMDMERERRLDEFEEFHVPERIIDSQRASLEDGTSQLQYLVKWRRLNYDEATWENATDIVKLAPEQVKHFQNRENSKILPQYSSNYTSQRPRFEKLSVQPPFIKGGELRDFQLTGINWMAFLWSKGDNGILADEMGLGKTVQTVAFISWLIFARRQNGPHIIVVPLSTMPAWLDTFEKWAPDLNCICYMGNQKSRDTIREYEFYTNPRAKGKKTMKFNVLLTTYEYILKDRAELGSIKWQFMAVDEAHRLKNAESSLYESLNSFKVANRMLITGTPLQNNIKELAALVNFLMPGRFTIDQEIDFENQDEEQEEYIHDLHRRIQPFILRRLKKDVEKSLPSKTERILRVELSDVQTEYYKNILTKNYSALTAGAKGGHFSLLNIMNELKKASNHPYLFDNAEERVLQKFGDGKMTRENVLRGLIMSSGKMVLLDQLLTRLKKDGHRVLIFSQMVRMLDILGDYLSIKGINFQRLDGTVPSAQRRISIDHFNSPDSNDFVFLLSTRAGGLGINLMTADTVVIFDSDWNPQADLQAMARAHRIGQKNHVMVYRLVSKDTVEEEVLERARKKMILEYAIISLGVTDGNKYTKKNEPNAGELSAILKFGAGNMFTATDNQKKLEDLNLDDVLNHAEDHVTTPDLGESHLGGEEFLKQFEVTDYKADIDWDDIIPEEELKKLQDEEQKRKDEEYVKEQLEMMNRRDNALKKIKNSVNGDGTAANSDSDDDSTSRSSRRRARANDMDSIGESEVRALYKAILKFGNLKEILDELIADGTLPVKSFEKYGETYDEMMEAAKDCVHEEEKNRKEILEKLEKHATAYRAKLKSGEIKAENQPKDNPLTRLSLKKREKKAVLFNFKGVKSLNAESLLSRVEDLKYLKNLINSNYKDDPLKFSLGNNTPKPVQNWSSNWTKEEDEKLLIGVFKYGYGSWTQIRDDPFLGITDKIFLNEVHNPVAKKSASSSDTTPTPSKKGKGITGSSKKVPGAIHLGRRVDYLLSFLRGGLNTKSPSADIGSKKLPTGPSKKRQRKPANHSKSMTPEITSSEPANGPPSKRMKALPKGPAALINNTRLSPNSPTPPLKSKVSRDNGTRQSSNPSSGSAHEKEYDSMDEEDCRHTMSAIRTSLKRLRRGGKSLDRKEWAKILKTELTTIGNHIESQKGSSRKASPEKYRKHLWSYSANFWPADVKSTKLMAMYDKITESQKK
# Protein translocase subunit SecA (Escherichia coli (strain K12)), sequence (P10408 whole entry): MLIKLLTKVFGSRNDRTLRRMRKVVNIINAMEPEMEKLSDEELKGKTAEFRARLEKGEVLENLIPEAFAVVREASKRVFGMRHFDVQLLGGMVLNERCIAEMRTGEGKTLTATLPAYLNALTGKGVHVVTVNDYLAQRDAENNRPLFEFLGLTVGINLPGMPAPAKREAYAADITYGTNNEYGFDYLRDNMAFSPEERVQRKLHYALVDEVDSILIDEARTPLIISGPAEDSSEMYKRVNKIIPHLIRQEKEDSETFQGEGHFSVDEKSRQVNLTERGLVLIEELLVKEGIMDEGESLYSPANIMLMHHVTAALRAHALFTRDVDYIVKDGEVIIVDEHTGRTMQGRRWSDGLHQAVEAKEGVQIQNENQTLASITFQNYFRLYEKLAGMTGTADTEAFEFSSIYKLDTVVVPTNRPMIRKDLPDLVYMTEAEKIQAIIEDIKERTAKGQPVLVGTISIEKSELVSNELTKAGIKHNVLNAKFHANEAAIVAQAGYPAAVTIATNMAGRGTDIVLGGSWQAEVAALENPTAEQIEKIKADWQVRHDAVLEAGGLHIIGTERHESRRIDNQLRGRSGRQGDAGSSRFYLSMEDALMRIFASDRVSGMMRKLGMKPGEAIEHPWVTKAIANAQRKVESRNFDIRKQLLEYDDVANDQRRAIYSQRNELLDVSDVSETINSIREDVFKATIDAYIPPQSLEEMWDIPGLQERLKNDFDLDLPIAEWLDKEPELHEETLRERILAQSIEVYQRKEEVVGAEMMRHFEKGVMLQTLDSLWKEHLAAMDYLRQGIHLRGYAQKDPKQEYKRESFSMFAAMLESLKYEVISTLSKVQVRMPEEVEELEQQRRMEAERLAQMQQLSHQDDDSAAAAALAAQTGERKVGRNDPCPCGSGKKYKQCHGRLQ
Structure (SMILES),Percent Effect [1] [%],Percent Effect [2] [%],Percent Effect [3] [%],Percent Effect [4] [%],Percent Effect (Trypanosoma cruzi) [%],Percent Effect [5] [%],Percent Effect [6] [%],Percent Effect (Homo sapiens) [%],Percent Effect [7] [%],Percent Effect [8] [%],Percent Effect [9] [%]
CC(C)NC(=O)N1CCN(S(=O)(=O)C2CC2)CC2(CNC(=O)C2)C1 (stereo unspecified),-6.38,18.2,0.68,2.04,4.63,0.645,7.66,9.81,2.12,11.5,-5.37
CCc1cc(C)c(C(=O)N2CCCC2CC(=O)c2cnn(C)c2)o1 (stereo unspecified),-1.93,-1.27,169,-0.655,-1.13,-1.5,7.03,7.3,-1.04,0,-4.62
CCn1cc(CN2CCCN(C(=O)CCc3ccncc3)CC2)cn1,-3.49,26,-14.6,4.57,1.87,-0.712,5.91,23.6,8.74,14.6,-7.66
COCC1CC2(CCN(C(=O)c3ccc(OC)c(Cl)c3)CC2)CO1 (stereo unspecified),4.75,15.6,-2.46,-7.51,-5.82,9.68,13.8,15.9,-1.06,3.85,-9.46
CCN1CCN(c2ccc(F)cc2C(C)NCc2noc(C)n2)CC1 (stereo unspecified),-1.18,-8.11,-2.95,-6.13,-1.27,1.74,2.83,-7.51,1.07,1.24,-0.843
NC(=O)c1ccc(NC(=O)CCN2CCCC(N3CCCC3)C2)cc1 (stereo unspecified),-9.36,13.5,-4.04,16.5,8.98,22.5,9.38,19.4,9.9,15.8,-5.57
c1ccc(C[C@H]2CN(Cc3nccs3)CC[C@H]2OCC2CC2)cc1,-4.65,2.67,3.57,3.38,-0.591,-2.56,4.32,21.5,3.19,11.5,-3.05
COc1ccc(CCN2CCCC(CN(C)Cc3ccc(C)o3)C2)cc1 (stereo unspecified),-1.16,0,-4.07,31.8,5.18,4.71,0.772,11.1,5.38,11.1,0.528
CN(C)[C@@H]1CCN(C(=O)c2ccsc2)[C@H]1Cc1cnn(C)c1,-3.13,0,12.6,1.61,-3.15,-1.63,12.2,4.21,3.19,-1.28,2.12
CCn1c(C)nnc1CN(C)C1CCN(CCc2ccncc2)C1 (stereo unspecified),-2.2,20.8,-0.899,1.88,1.47,-3.16,9.62,13.3,11.4,30.6,-19.1
Cc1nc(CN(C)C2CCN(CC3CCCCC3)C2)no1 (stereo unspecified),-3.09,18.9,-8.63,1.46,4.55,-7.95,8.8,10.1,5.94,23.2,-8.81
